The values that follow come from PubChem BioAssay (NCATS).

Results filed as inconclusive are left out. The source made the active and inactive calls. The call rests on the fitted dose curve; in most records, active means well fitted cell-killing curve with a large enough effect; inconclusive means small, poorly fitted or top-dose-only effect; inactive means flat fitted curve, though single readings scatter.
Potency means the concentration at half of the fitted maximal effect.

A short description of the assay: Cell Viability - LYMP1-002 - Assay at 16 hr (AID 948).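 On activity change, negative = cytotoxicity: 0% = DMSO alone and full effect = 92 µM tetraoctylammonium bromide.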 Conditions: LYMP1-002 lymphoblastoid cell viability; series mostly up to 92.2 µM; activity change, negative = cytotoxicity: at the top concentration. The text has this: NIH Chemical Genomics Center [NCGC]
NIH Molecular Libraries Screening Centers Network [MLSCN]
National Institutes of Environmental Health Sciences [NIEHS]
National Toxicology Program [NTP]
We have developed a 1536-well cell-based assay for quantitative high throughput screening (qHTS) against a number of cell lines to determine in vitro cytotoxicity of small molecules. This particular assay uses a human lymphoblastoid cell line (LYMP1-002) purchased from Coriell Institute for Medical Research.
NCGC Assay Protocol Summary:
The CellTiter-Glo luminescent cell viability assay (Promega) is a homogeneous method to measure the number of viable cells in culture. The end point readout of this assay is based on quantitation of intracellular ATP, an indicator of metabolic activity, using the luciferase reaction. Luciferase catalyzes the oxidation of beetle Luciferin to oxyluciferin and light in the presence of ATP. The luminescent signal is proportional to amount of ATP present.
Using the CellTiter-Glo luminescent cell viability assay, the amount of cellular ATP was measured in the lymphoblastoid cell line with complete culture medium following compound treatment for 16 hours. The assay was performed in opaque white Kalypsys 1536-well plates. In the screen, tetraoctylammonium bromide was used as positive control. Library compounds were measured for their ability to cause acute toxicity in the cell line, as reflected by a decrease in intracellular ATP levels, in a concentration-dependent manner. […] AC50 values were determined from concentration-response data modeled with the standard Hill equation.
qHTS protocol for CellTiter Glo lymphoblastoid cellular assay
[Step] [Parameter] [Value] [Description]
1. Reagent; 5 uL; 2500 lymphoblastoid cells/well
2. Time; 5 hr; 37 C incubation
4. Controls; 23 nL; Tetraoctylammonium bromide 6.4pM to 92 uM
5. Time; 16 hr; 37 C incubation
6. Reagent; 5 uL; CellTiter Glo reagent
7. Time; 30 min; Room Temperature
8. Detection; Luminescence; Viewlux plate reader
Keywords: cell viability, cytotoxicity, lymphoblastoid cell line, luminescence, NTPHTS, NTPHTS_NCGC, NIEHS, DSSTox, MLSMR, MLSCN, NIH Roadmap, qHTS, NCGC
For `O=C=Nc1ccc(Cl)c(Cl)c1`, the “activity change, negative = cytotoxicity” value was -12.5% (inactive).

For `Cc1ccc(S(N)(=O)=O)cc1`, the “activity change, negative = cytotoxicity” value is 1.67% (inactive).

`CN(C)c1ccc(Cc2ccc(N(C)C)cc2)cc1`: the “activity change, negative = cytotoxicity” value was -12.1% (inactive).

Consider `C=CC(=O)CC`, for which the “activity change, negative = cytotoxicity” value was -0.307% (inactive).

Regarding `Cc1cc2nc(N)sc2cc1C`, the “activity change, negative = cytotoxicity” value is -4.44% (inactive).

As to `CCN(CC)c1ccc2c(C)cc(=O)oc2c1`, the “activity change, negative = cytotoxicity” value was -5.24% (inactive).

Consider `COc1ccc(C)cc1N`, for which the “activity change, negative = cytotoxicity” value was -4.21% (inactive).

Take `Nc1ccc(N=Nc2ccccc2)c(N)c1`: the “activity change, negative = cytotoxicity” value is -10.6% (inactive).

For `Cc1c(N)cccc1Cl`, the “activity change, negative = cytotoxicity” value is -1.6% (inactive).

In the case of `O=CC(=O)c1ccccc1`, the “activity change, negative = cytotoxicity” value was -7.24% (inactive).

`O=[N+]([O-])c1cccc(I)c1`: the “activity change, negative = cytotoxicity” value is -4.14% (inactive).

Take `C=CC1CO1` (stereo not given): the “activity change, negative = cytotoxicity” value is -0.0549% (inactive).

Turning to `CC(C)S`, the “activity change, negative = cytotoxicity” value was -4.78% (inactive).

Regarding `CC(C)OCC1CO1` (stereo not given), the “activity change, negative = cytotoxicity” value was -4.34% (inactive).

In the case of `CC(/C=C/C=C(C)/C=C/C(=O)O)=C\C=C\C=C(C)\C=C\C=C(C)\C=C\C(=O)O`, the “activity change, negative = cytotoxicity” value is -10.9% (inactive).

With `O=C1OC(=O)c2ccccc21`, the “activity change, negative = cytotoxicity” value is -4.5% (inactive).

Regarding `Nc1cc(C(=O)O)c(O)c(S(=O)(=O)O)c1`, the “activity change, negative = cytotoxicity” value is -0.0077% (inactive).

Regarding `CC(=O)OC1CC(C)OC(C)O1` (stereo not given), the “activity change, negative = cytotoxicity” value is -1.34% (inactive).

As for `CCCCCCN`, the “activity change, negative = cytotoxicity” value was -3.9% (inactive).

Take `O=C(Cl)c1ccc([N+](=O)[O-])cc1`: the “activity change, negative = cytotoxicity” value is -0.872% (inactive).

On to `CCOC(=O)C1OC1c1ccccc1` (stereo not given), for which the “activity change, negative = cytotoxicity” value is -5.95% (inactive).

In the case of `Brc1ccc(-c2ccccc2)cc1`, the “activity change, negative = cytotoxicity” value is -2.94% (inactive).

`CCCCOC(=O)COc1ccc(Cl)cc1Cl`: the “activity change, negative = cytotoxicity” value is -3.66% (inactive).

For the molecule `OC1CCCCC1`, the “activity change, negative = cytotoxicity” value is -1.12% (inactive).

For the molecule `C=CC(=O)OCCCCCCOC(=O)C=C`, the Potency is 39.8 µM (active).

As to `COc1ccc([N+](=O)[O-])cc1N`, the “activity change, negative = cytotoxicity” value is -2.61% (inactive).

As to `c1c[nH]cn1`, the “activity change, negative = cytotoxicity” value was -3.24% (inactive).

Take `CC(=O)Nc1cccc(C)c1`: the “activity change, negative = cytotoxicity” value is 2.37% (inactive).

Turning to `CCCC(=O)OC(=O)CCC`, the “activity change, negative = cytotoxicity” value was -3.39% (inactive).

On to `Cc1ccccc1OCC1CO1` (stereo not given), for which the “activity change, negative = cytotoxicity” value is -8.97% (inactive).

As to `Cc1cccnc1`, the “activity change, negative = cytotoxicity” value is -7.6% (inactive).

In the case of `Cc1ccc(O)c(N)c1`, the “activity change, negative = cytotoxicity” value is -6.04% (inactive).

As to `C1CCCNCC1`, the “activity change, negative = cytotoxicity” value is -0.469% (inactive).

For `C=Cc1cccc(C)c1`, the “activity change, negative = cytotoxicity” value is -0.252% (inactive).

`C/C(Cl)=C/CCl`: the “activity change, negative = cytotoxicity” value is -9.41% (inactive).

In the case of `c1cc2c3c(c1)ccc1cccc(c13)C2`, the “activity change, negative = cytotoxicity” value was 1.65% (inactive).

In the case of `O=C1c2ccccc2C(=O)C1(O)O`, the “activity change, negative = cytotoxicity” value was -5.91% (inactive).

Turning to `CC(=O)CC(=O)Nc1ccccc1`, the “activity change, negative = cytotoxicity” value is -2.77% (inactive).

In the case of `Cc1cc(=O)oc2cc(O)cc(O)c12`, the “activity change, negative = cytotoxicity” value is 5.67% (inactive).

In the case of `Oc1c(Cl)cc(Cl)c(Cl)c1Cl`, the “activity change, negative = cytotoxicity” value is -1.82% (inactive).
